Potency and max response data for 27 molecules are collected here from PubChem BioAssay AID651813 (National Center for Advancing Translational Sciences (NCATS), 2012).

Each structure is given as a SMILES string. Hit rate of the full screen: of about 2,100 compounds, about 1,100 (52%) were called active. Another 27% or so got no clear call; they are omitted. The set was probably picked from earlier hits. The list shows a part of the results. Values without a mark were called inactive. The call rests on the fitted dose curve; in most records, active means well fitted inhibition curve with a large enough effect; inconclusive means small, poorly fitted or top-dose-only effect; inactive means no such curve, though single readings can be large or run the other way.
Potency means the concentration at half of the fitted maximal effect.

Chain of DNA dC->dU-editing enzyme APOBEC-3G (Homo sapiens) (Q9HC16 whole entry, looked up): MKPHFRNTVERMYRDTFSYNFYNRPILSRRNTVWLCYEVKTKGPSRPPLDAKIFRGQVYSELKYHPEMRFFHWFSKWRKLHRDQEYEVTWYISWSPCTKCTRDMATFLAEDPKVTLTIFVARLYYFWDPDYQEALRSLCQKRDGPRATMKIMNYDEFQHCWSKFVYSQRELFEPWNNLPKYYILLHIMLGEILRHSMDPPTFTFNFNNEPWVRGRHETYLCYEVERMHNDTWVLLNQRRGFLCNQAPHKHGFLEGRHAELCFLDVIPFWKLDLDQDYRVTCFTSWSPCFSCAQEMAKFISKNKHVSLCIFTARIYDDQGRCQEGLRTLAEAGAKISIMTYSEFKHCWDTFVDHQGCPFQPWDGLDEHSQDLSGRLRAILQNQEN

This test addresses DNA dC->dU-editing enzyme APOBEC-3G (Homo sapiens) (UniProt Q9HC16). The test is described as follows: qHTS for inhibitors of Vif-A3G interactions: Cherry picks counterscreen.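 Further: hits raise yellow fluorescence by blocking Vif-driven A3G-eYFP degradation; nearly all actives have a fitted effect of over 70% in size.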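 On max response: max response given as percent of control signal.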 As to conditions: HeLa A3G-eYFP + Vif (tagged APOBEC3G with the HIV-1 protein that degrades it), eYFP fluorescence, 24 h. The essentials:
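Readout is eYFP fluorescence (488 nm excitation, 500-530 nm emission) measured on Acumen Explorer after 24 h compound exposure, several concentrations, at 37 deg C. Cells: HeLa stably co-expressing Vif and C-terminally eYFP-tagged A3G; MG132 positive control.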
(In general: In qHTS, concentration-response curves come from the screen itself.)
For `COc1cc(/C=C2\COC/C(=C\c3ccc(O)c(OC)c3)C2=O)ccc1O`, the Potency is 8.86 µM (active). On to `CCOc1ccccc1C(=O)Nc1ccsc1C(=O)OC`, for which the Potency is 2.5 µM (active). On the same count and under the same terms, the same measure for `Nc1[nH]c2cc([N+](=O)[O-])ccc2c1-c1ccccn1`: 4.61 µM (active); for `COc1ccc2c(c1)c(C(=O)N/N=C/c1ccc(Cl)cc1)c(C)n2C`: 12.5 µM (active). In the case of `Cc1ccc(-n2c(=O)c3ccc(C(=O)NCc4ccccc4Cl)cc3n(CC(=O)Nc3cccc(Cl)c3)c2=O)cc1`, the max response is -24%.

Take `CCN(CC(=O)NCc1ccc(F)cc1)C(=O)/C=C/c1ccc(OC)c(S(=O)(=O)NC(C)C)c1`: the Potency was 3.53 µM (active). Take `COc1cc(/C=C2/SC(=S)N(CCC(=O)Nc3ccccc3)C2=O)cc(OC)c1OC`: the Potency was 20.6 µM (active).

Consider `CN(C)c1ccc(/C=C(/C#N)C(=O)NCc2ccccc2)o1`, for which the Potency was 1.84 µM (active). As to `Cc1cc2nc3c(=O)n(C4CCCCC4)c(=O)[nH]c3nc2cc1N`, the Potency was 7.31 µM (active).

On to `CCS(=O)(=O)c1nn2c(N)c(/C=C3/C=CC(=O)C(OC)=C3)c(=O)nc2s1`, for which the max response is 52.9%. Take `COc1cc(NC(=O)C2=C(N3CCOCC3)/C(=C\c3ccc(N(C)C)cc3)CCC2)cc(OC)c1OC`: the Potency was 3.53 µM (active). For `Cc1ccc(S(=O)(=O)Nc2cc(Cl)c(O)c3ncccc23)cc1`, the max response was 10.1%. As for `CCOc1ccccc1N1CC(c2nc3ccccc3n2Cc2c(C)cc(C)cc2C)CC1=O` (configuration not stated), the max response was -2.71%. As to `CCOC(=O)c1c(C)sc(-c2c(-c3ccccc3)[nH]c3[nH]c(=O)[nH]c(=O)c23)c1O`, the Potency was 18.4 µM (active). For `Cc1cc2nc3c(=O)n(Cc4ccccc4)c(=O)[nH]c3nc2cc1N`, the Potency is 6.27 µM (active).

`O=C(c1ccccn1)C1CCCN(Cc2cn[nH]c2-c2cc3ccccc3o2)C1` (configuration not stated): the max response is 0.488%. As for `Nc1ccc(/C=C/c2cc(Cl)nc3ccccc23)cc1`, the Potency is 20.6 µM (active). The same measure, in the same setting: the same measure for `N#CC1=C(N)Oc2cc(N)ccc2C1c1ccccc1` (configuration not stated): 15.8 µM (active); for `COc1ccccc1NS(=O)(=O)c1cc([N+](=O)[O-])ccc1N/N=C/c1c(C)[nH]c2ccccc12`: 2.8 µM (active). Regarding `COc1cc(/C=C2\SC(N)=NC2=O)cc(Br)c1O`, the Potency was 17.7 µM (active).

Take `CCN(CC)c1ccc(NC(=O)c2cccc(F)c2)c(C)c1`: the Potency was 4.98 µM (active).

For the molecule `Cc1ccc(Cl)cc1NC(=O)Nc1cn(CC(C)C)c(=O)c2ccccc12`, the max response is 10.5%. With `CN(C)c1ccc(/C=C/C(=O)c2ccc(O)cc2)cc1`, the max response was 57%. In the case of `C[n+]1ccc(/C=C/c2c[nH]c3ccc(F)cc23)cc1`, the Potency was 5.8 µM (active). As for `Cc1onc(-c2c(F)cccc2Cl)c1C(=O)O/N=C(\N)c1ccc([N+](=O)[O-])o1`, the max response was 19.3%. For the molecule `O=S(=O)([N-]c1nc2ccccc2nc1-[n+]1ccc(-c2ccncc2)cc1)c1ccccc1`, the max response is 5.45%.

Turning to `Cc1ccc(-n2nc3c(N4CCCC(C(=O)NCc5ccccc5C)C4)nnc(C)c3c2C)cc1` (configuration not stated), the max response was -1.78%.
